WRN helicase inh – blocks human WRN helicase; 360,000 compounds, 0.46% hits; AID 651768; WRN helicase unwinding, fluorescent forked duplex, kinetic; Potency, µM (top dose mostly 114 µM), without a hit: at the top dose activity change, negative = inhibition, most hits filed as inhibitors; further: potency means the concentration at half of the fitted maximal effect; nearly all actives have a fitted effect of over 55% in size
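Primary qHTS, 1536-well format. 20 nM WRN + compound, 15 min RT; start with 100 nM forked fluorophore/quencher duplex, 2 mM ATP (final); kinetic read ex 525/em 598 nm.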
TDP1 block – TDP1 (human) enzyme inhibition | recombinant TDP1, AlphaScreen DNA substrate cleavage | Q9NUW8 | AID 485290 | 350,000 compounds, 0.28% hits | Potency, µM (doses to about 130 µM), inactives show at the highest dose activity change, negative = inhibition, hits mostly inhibitors; further: potency means the concentration at half of the fitted maximal effect; nearly all actives have a fitted effect of over 40% in size
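Enzyme-compound mixtures sat 15 min at room temperature, followed by a 5 min reaction with 15 nM final substrate and 10 min with AlphaScreen beads. Recombinant human Tdp1 was used at 1 nM final.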
Tb PGK inh – inhibitors of T. brucei phosphoglycerate kinase; Potency, µM (titrated, usually from 57.5 µM), without a hit: at the top dose activity change, negative = inhibition, usual class: inhibitors; P07378; PGK/GAPDH coupled, Kinase-Glo luminescence, 60 min; 380,000 compounds, 0.043% hits; further: potency means the concentration at half of the fitted maximal effect; nearly all actives have a fitted effect of over 60% in size
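Luminescent ATP detection (Kinase-Glo Plus) follows a 60-minute room-temperature incubation, with wells lacking PGK as controls. Buffer: 100 mM TEA (pH 7.6), 5 mM MgCl2, 0.01% Tween-20. Coupling enzyme GAPDH (100 nM final) supplies unstable 1,3-BPG in-well.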
FEN1 inhibitor – human FEN1 inhibition; P39748; Recombinant FEN1 flap cleavage, fluorescence, 15 min; Potency, µM (series often up to 114 µM), without a hit: at the highest dose activity change, negative = inhibition, most hits filed as inhibitors; 390,000 compounds, 0.35% hits; further: potency means the concentration at half of the fitted maximal effect; nearly all actives have a fitted effect of over 65% in size
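Nuclease activity of 10 nM FEN1 was measured after 15 min of room-temperature exposure to titrated compounds, by adding 50 nM flap substrate and reading plates at 0 and 15 min.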
PI5P4K alpha inh – inhibitors of human PI5P4K alpha. PI5P4Kalpha enzyme, ADP-Glo luminescence, 60 min; stronger effect = lower value. 330,000 compounds, 1.2% hits. P48426. max response, %; active means max response of -50% or lower; inconclusive means between -30% and -50%; inactive means -30% or higher; further: value at the top dose of about 77 µM
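PI5P4Kalpha ADP-Glo assay; 5 microM ATP final; 60 min RT reaction; HEPES pH 7.4/EGTA/CHAPS, 5% DMSO; controls lacking substrate or enzyme; luminescent end-point.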
Tb PFK inh – inhibitors of T. brucei phosphofructokinase. O15648. T. brucei PFK, ADP-Glo luminescence. Potency, µM (top dose mostly 57.5 µM), inactives show at the highest dose activity, negative = inhibition, hits mostly inhibitors. 330,000 compounds, 0.17% hits. AID 485367;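 further: potency means the concentration at half of the fitted maximal effect; 0% = uninhibited 1x PFK enzyme wells and -100% = no-enzyme wells; nearly all actives have a fitted effect of over 60% in size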
Target sequence (O15648 whole entry, looked up): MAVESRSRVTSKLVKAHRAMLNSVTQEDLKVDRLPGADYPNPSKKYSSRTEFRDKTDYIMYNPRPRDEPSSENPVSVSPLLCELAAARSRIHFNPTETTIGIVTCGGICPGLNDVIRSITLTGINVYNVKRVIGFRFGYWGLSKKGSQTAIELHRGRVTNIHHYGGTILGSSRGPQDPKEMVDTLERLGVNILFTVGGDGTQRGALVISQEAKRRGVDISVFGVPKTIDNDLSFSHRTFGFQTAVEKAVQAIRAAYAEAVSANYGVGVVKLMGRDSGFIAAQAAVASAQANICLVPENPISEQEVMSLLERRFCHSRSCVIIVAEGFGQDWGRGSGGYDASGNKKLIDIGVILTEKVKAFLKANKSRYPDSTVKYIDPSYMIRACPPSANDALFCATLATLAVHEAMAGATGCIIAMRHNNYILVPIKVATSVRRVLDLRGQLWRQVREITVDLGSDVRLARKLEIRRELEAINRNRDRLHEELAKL
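ADP-Glo luminescence quantified ADP after 45 min at room temperature, with 1.25 nM T. brucei PFK, 0.1 mM ATP and 0.5 mM fructose-6-phosphate in pH 8.0 TEA buffer. qHTS titrations up to 57 µM; curves classified by quality.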
Numbers without * were called inactive; i = inactive; ? = inconclusive; / = no result shown; [ ] = another dose, or the depositor's remark. Hits are enriched below; roughly 1.5% of the tested compounds scored in any of these assays. Unless noted, the call rests on the fitted dose curve; in most records, active means well fitted curve in the direction sought with a large enough effect; inconclusive means small, poorly fitted or top-dose-only effect, or another doubt; inactive means no such curve, though single readings can be large; an effect the other way counts as inactive or inconclusive. Unless noted, on the % scale 0 is the no-effect control and ±100 the full control effect.

SMILES	WRN helicase inh	TDP1 block	Tb PGK inh	FEN1 inhibitor	PI5P4K alpha inh	Tb PFK inh
COc1ccc2cc(/C=C3\SC(=S)NC3=O)c(N3CCOCC3)nc2c1	-7%[11.6 µM]	5%	1%	?	-62*	3%
CC1=C(C#N)C(=O)NC(=O)/C1=C/c1ccc(-c2ccc(S(N)(=O)=O)cc2)o1	?	-9%	?	-19%	-96*	-7%
C=C(C)C(=O)Nc1cccc(C2=NOC3(C2)C[C@@H](C(N)=O)N(C(=O)c2cc([N+](=O)[O-])cc([N+](=O)[O-])c2C)C3)c1 (some centres undefined)	?	/	11µM*	1%	-4	?
Cc1ccc(S(=O)(=O)N2CCCc3cc(NS(=O)(=O)c4ccc(C)c(C)c4)ccc32)cc1	/	6%	-8%	-12%	/	/
NC(=S)N=Nc1c(O)cc(O)c2[nH]c(=O)ccc12	16µM*	/	?	13µM*	-72*	/
CCC(=O)NC(c1ccco1)c1cc([N+](=O)[O-])c2cccnc2c1O (centres undefined)	/	2%	/	/	/	/
COc1ccc(-c2ccc(C(=O)C3CC3)cc2)cc1	9%	/	-1%	-6%	-4	-1%
CCCCNC(=S)NNC(=O)c1cc(-c2ccncc2)nc2ccccc12	-9%	6%	i	10%	2	1%
Cc1ccc(CNc2ncnc3ccc(-c4ccc5c(c4)OCO5)cc23)s1	/	2%	/	/	/	/
CC(C)(C)NC(=O)C(c1ccncc1)n1c(=O)c(-c2ccco2)nc2ccccc21 (centres undefined)	7%	/	/	/	-18	/
CCOC(=O)C1=C(O)/C(=C\c2ccc(CNS(=O)(=O)c3ccc(Br)cc3)o2)N=C1C	45µM*	-7%	-13%	?	-58*	-1%
CC(=O)c1sc(C(=O)O)c(-c2ccco2)c1-c1ccco1	-36%	50µM*	-27%	?	?	-19%
Cc1ccc(C2C3=C(CCCC3=O)Nc3[nH]c(=S)[nH]c(=O)c32)cc1 (centres undefined)	4%	4%	-1%	-5%	/	2%
O=c1[nH]c(=S)[nH]c2sc3c(c12)CCCCCC3	-4%	/	-1%	-2%	-60*	0%
COc1ccc(CNC(=O)CCNS(=O)(=O)c2ccc3c(c2)CCCC(=O)N3)cc1	/	3%	0%	16%	/	/
CN(C)c1ccc(/C=C2\C=Cc3ccccc32)cc1N	/	/	/	-24%	/	/
Cc1c2cc(O)c(=O)cc-2oc2cc(O)c(O)cc12	-25%	12%	?	?	/	3.4µM*
CC(=O)C1=C(O)C(=O)N(Cc2ccccc2)C1c1ccc(N(C)C)cc1 (centres undefined)	-1%[11.6 µM]	/	-2%	18µM*	-7	1%
COC(=O)c1ccccc1S(=O)(=O)Nc1cc(=O)c2ccccc2[nH]1	/	2%	/	/	/	/
O=c1[nH]c(/C=C/c2cccc3ccccc23)nc2ccccc12	5%	5%	4%	8%	-11	0%
CCC(C(=O)O)c1ccccc1 (centres undefined)	/	-18%[56.1 µM]	/	/	/	/
Nc1ccc(NC(=O)c2ccc(C(=O)Nc3ccc(N)cc3)cc2)cc1	-19%	79µM*	0%	-6%	-14	?
Nc1c(-c2ccccc2)cc[nH]c1=O	/	5%	/	/	/	/
Cc1ccc2c(c1)c1c(c(=O)n(-c3ccccc3C)c(=O)n1Cc1cccc(F)c1)n2C	/	6%	7%	13%	/	/
CCCSc1nnc(NC(=O)CSc2nc3[nH]c(=O)cc(O)c3s2)s1	-10%	?	-5%	-9%	-72*	5%
SMILES	WRN helicase inh	TDP1 block	Tb PGK inh	FEN1 inhibitor	PI5P4K alpha inh	Tb PFK inh
Cc1cccc2c(CC(=O)O)noc12	-14%	3%	0%	-2%	6	-3%
O=C(Nc1ccc(N2CCOCC2)cc1)c1ccc2nc(-c3ccco3)c(-c3ccco3)nc2c1	-9%	6%	0%	11%	/	-1%
O=C(NC1CCCCC1)c1cc(-c2ccco2)on1	-8%	-1%	-11%	-3%	-2	2%
CCc1nc(SCC(=O)O)c(C#N)c2c1CCCC2	-3%	3%	4%	5%	1	1%
O=C(/C=C/c1ccc([N+](=O)[O-])cc1)Nc1cccc(C(=O)Nc2ccccc2C(=O)O)c1	32µM*	/	?	?	-66*	?
Cc1ccc(NS(=O)(=O)c2cccc(F)c2)cc1C	/	0%	/	/	/	/
CCOc1ccc(/C=C2/SC(=S)N(CCC(=O)Nc3ccc(C(=O)O)cc3)C2=O)cc1	-9%[11.6 µM]	10µM*	?	-33%	2	13%
Clc1nssc1=Nc1ccccc1	?	9%	2%	-1%	-57*	?
CC1=CSC2=NC(=O)/C(=C\c3cccn3-c3ccccc3)C(=N)N12	-4%	3%	2%	0%	?	0%
CC(=O)C1=CCC(c2ccccc2)N(S(=O)(=O)c2ccc(Cl)cc2)C1 (centres undefined)	0%	/	/	/	7	/
CCN(CC)c1ccc(/C=C(\C#N)C(=O)c2ccc(Br)cc2)cc1	28µM*	3%	-13%	?	-2	4%
Cc1ccc2oc(-c3cc(NC(=O)c4ccco4)ccc3Cl)nc2c1	/	5%[12.3 µM]	-1%	79µM*	/	/
CC(=O)C(C(C)=O)C(NC(=O)c1cccnc1)(C(F)(F)F)C(F)(F)F	89µM*	4%	-4%	10%	-63*	-2%
O=C(CSc1nc2nn(-c3ccccc3)c(=O)c-2c2n1CCCCC2)c1ccc(O)c(O)c1	2.8µM*	-7%	?	?	-54*	?
N#C/C(=C\c1ccc(N2CCCCC2)o1)C(=O)Nc1cccc(Br)c1	89µM*	-3%	-10%	?	1	-6%
O=c1c(C(c2c(O)nc3n(c2=O)CCS3)c2cccc3ccccc23)c(O)nc2n1CCS2	?	?	-12%	-4%	-76*	3%
Cc1ccc(S(=O)(=O)N2CCN(c3nc(-c4cccs4)nc4cccnc34)CC2)cc1	/	/	/	11%	/	/
